Compound activity deposited in PubChem BioAssay by National Center for Advancing Translational Sciences (NCATS).
SARS PLP yeast – qHTS of Yeast-based Assay for SARS-CoV PLP; hit rate 0.19% among 330,000; AID 485353, 2010; S. cerevisiae expressing SARS-CoV PLpro, growth rescue; Potency, µM (highest dose often 32.9 µM), for the others: top-dose activity, positive = growth rescue, actives largely listed as activators; calls by dose curve; note: potency is the fitted concentration of half-maximal effect; 0% is about no effect; nearly all actives have a fitted effect of over 55% in size
Shiga toxin inh – A qHTS for Small Molecule Inhibitors of Shiga Toxin. Vero cells, Shiga toxin protein synthesis inhibition reporter. inhibition, % at 38.7 µM. hit rate 9.2% among 290,000. AID 2315, 2010; in the data active = inhibition mostly above about 28%, no sharp cut-off; inactive = mostly below about 43%; note: 0% is about no effect
AMA1-RON2 inh – qHTS for Inhibitors of AMA1-RON; Towards Development of Antimalarial Drug Lead: Primary Screen; hit rate 0.2% among 360,000; AlphaScreen AMA1-biotinylated RON2 peptide binding; Potency, µM (top dose mostly 58.2 µM), without a hit: at the highest dose activity change, negative = inhibition, actives largely listed as inhibitors; Plasmodium falciparum AMA1 (3D7) - RON2 peptide interaction;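 note: potency is the fitted concentration of half-maximal effect; 0% = vehicle wells and -100% = peptide control; nearly all actives have a fitted effect of over 45% in size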
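AMA1 (3D7) with his tag at 25 nM final met compounds first, then biotinylated RON2 peptide at 25 nM; detection used donor plus acceptor beads, 10 µg/mL apiece, read by AlphaScreen after 30 min at room temperature.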
Pf growth 48h – Primary qHTS for delayed death inhibitors of the malarial parasite plastid, 48 hour incubation; P. falciparum luciferase growth in erythrocytes, 48 h; Potency, µM (doses to about 28.7 µM), for inactives: at the top dose activity change, negative = inhibition, usual class: inhibitors; hit rate 5.9% among 310,000; note: potency is the fitted concentration of half-maximal effect; % is set by controls: 0 for no effect and ±100 for the full control effect
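Luciferase-expressing P. falciparum in infected erythrocytes (2% hematocrit, 0.1% parasitemia final) in RPMI 1640/0.5% Albumax were exposed to compound for 48 hours at 37 C, 5% CO2; growth read as luminescence.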
Pf growth 96h – Primary qHTS for delayed death inhibitors of the malarial parasite plastid, 96 hour incubation. P. falciparum luciferase reporter growth, 96 h. Potency, µM (titrated, usually from 28.7 µM), for the others: top-dose activity change, negative = inhibition, most hits filed as inhibitors. hit rate 6.9% among 320,000; note: potency is the fitted concentration of half-maximal effect; % is set by controls: 0 for no effect and ±100 for the full control effect
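Two parasite generations (96 h, 37 C, 5% CO2) of compound exposure in infected erythrocytes (0.05% parasitemia, 2% hematocrit). Luciferase-reporter P. falciparum; decreased luminescence indicates inhibited growth, aimed at apicoplast-acting delayed death.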
CHX counter – Cycloheximide Counterscreen for Small Molecule Inhibitors of Shiga Toxin | AID 2314, 2010 | max response, % | cell reporter, cycloheximide protein synthesis inhibition counterscreen | hit rate 12% among 300,000; in the data active = max response mostly above about 13%, no sharp cut-off; inactive = mostly below about 14%; note: read at 38.3 µM for the half of the compounds with a filed dose; 0% is about no effect
Active calls of the source: *; ? = inconclusive; . = no result shown. Shown are actives, neighbours in structure and some others; about 19% of the full set was active somewhere. Unless noted, calls come from the whole dose curve; as a rule, active = well fitted curve in the direction sought with a large enough effect; inconclusive = small, poorly fitted or top-dose-only effect, or another doubt; inactive = no such curve, though single readings can be large; an effect the other way counts as inactive or inconclusive.

SMILES	SARS PLP yeast	Shiga toxin inh	AMA1-RON2 inh	Pf growth 48h	Pf growth 96h	CHX counter
CC12Cc3ccc4ccccc4c3C=C1C[N+](C)(C)C2 (stereo not drawn)	-1%	-11	41%	.	1.7µM*	-3
Cc1cc(/C=N/N2CCN(C)CC2)c(C)n1-c1ccc(Cl)cc1	-2%	9	-21%	12µM*	?	2
O=C(N=Nc1c(O)n(Cc2ccccc2)c2ccccc12)c1ccc(O)cc1	-22%	60*	-7%	?	12µM*	64*
CC1CCCC(C)N1C(=O)CSc1ccc(-c2ccc3c(c2)OCCO3)nn1 (stereo not drawn)	-3%	40	0%	6%	-20%	11
OCCC1CN(Cc2nc3ccccc3[nH]2)CCN1C1CCCC1 (stereo not drawn)	1%	-15	3%	8%	10%	1
Nc1cc(=O)[nH]c(SCc2ccccc2Cl)n1	5%	-2	-14%	40%	28%	-2
COC(=O)c1ccc(CN(c2ccc(C(=O)O)c(O)c2)S(=O)(=O)c2ccc(Cl)c([N+](=O)[O-])c2)cc1	-2%	23	-4%	-18%	-17%	7
COc1ccc(CN(C)C(=O)/C=C/c2ccc(S(=O)(=O)N3CCOCC3)cc2)cc1F	2%	.	9%	12µM*	?	.
CC(C)=N/N=C(/c1ccc([N+](=O)[O-])cc1)C12CN3CN(CN(C3)C1)C2	-4%	-4	8%	0%	13µM*	-9
COc1ccccc1C(=O)NCCC(=O)N1CCN(c2ccccc2Cl)CC1	0%	.	33%	8.3µM*	12µM*	.
CCCN1C(=O)/C(=C/C=C2\N(CC)c3ccccc3C2(C)C)SC1=S	0%	-5	?	?	4.1µM*	-5
CN(C)c1ccc(N/C=C/C(=O)c2ccccc2)cc1	-7%	78*	?	-38%	.	28*
COc1cc(-n2c(C)nc3ncn(-c4ccccc4)c3c2=O)cc(OC)c1OC	.	.	10%	.	.	.
CCN1CCN(S(=O)(=O)c2ccc(Cl)c(C(=O)N(C)CCOc3ccc(Cl)cc3)c2)CC1	1%	.	-27%	?	?	.
COc1ccccc1C(=O)N/C(=C\c1cn(S(=O)(=O)N(C)C)c2ccccc12)C(=O)N1CCCCC1	-1%	-6	5%	?	-1%	-4
COC(=O)C1=C(C(=O)OC)[C@@H]2N(C)c3ccc(OC)cc3[C@@]23C[C@@H](C(=O)OC)N(S(=O)(=O)c2ccc(OC)cc2)C3=N1	1%	-2	-28%	9.3µM*	?	-3
Cn1c(CSc2nc3ccccc3s2)nc2ccccc21	-28%	77*	0%	52%	-9%	39*
C=CCN(CC=C)Cc1nc(N)nc(Nc2ccccc2C)n1	1%	-7	68%	?	9.3µM*	-2
CCC(C)NCCC(=O)Nc1ccc(Cl)c(S(=O)(=O)Nc2ccc(Cl)cc2)c1 (stereo not drawn)	-1%	12	-10%	10µM*	9.3µM*	-2
CCOC(=O)c1c(C2CC2)csc1NC(=O)COC(=O)CCS(=O)(=O)c1ccc(C)cc1	-13%	4	3%	8%	4%	-3
Cc1ccc(NC(=O)C2CCN(S(=O)(=O)c3ccc4c(c3)NC(=O)C(C)S4)CC2)c(Cl)c1 (stereo not drawn)	-1%	10	2%	10µM*	?	16*
O=C(CSc1nc(-c2ccccc2)c(-c2ccccc2)[nH]1)Nc1ccc2c(c1)OCO2	2%	24	5%	-3%	?	15*
Cc1ccc(C(=O)COc2nc(C)cc(C)c2C#N)cc1	-5%	18	38%	-16%	?	-3
Cc1cc(C)c(C(=O)N2CCC(N3CCC(C(=O)NC(C)C)CC3)CC2)o1	1%	10	-13%	?	12µM*	-1
Cc1ccc(S(=O)(=O)Nc2ccc(NC(=O)/C=C/C(=O)O)cc2)cc1	0%	-23	6%	5%	0%	6
CCN(CC(=O)Nc1ccc(NC(C)=O)cc1)C(=O)CCCc1nc2ccccc2s1	-5%	.	2%	-23%	?	.
